From PubChem BioAssay
Values without a mark were called inactive. No rule for the calls is given here.

tested on: Aerobactin synthetase IucA (Klebsiella pneumoniae hvKP1); test: IucA enzyme inhibition, primary screen, biochemical, Spectrum library (AID 1346200); conditions: malachite green pyrophosphate, A620, at 8 µM, hits give low values;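 also: 100% = wells without compound and 0% = wells lacking enzyme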

For `Cn1cc[nH]c1=S`, which activity remaining is on record?
The activity remaining was 99.8%.

With `C=CCc1ccc(O)c(OC)c1` as the compound, how does the activity remaining read?
The activity remaining was 115%.

`CN1CCN(CCC=C2c3ccccc3Sc3ccc(S(=O)(=O)N(C)C)cc32)CC1` was tested. Which activity remaining did it give?
The activity remaining was 116%.

`O=C1C=CC2=C3c4cc(O)c(O)cc4CC3(O)COC2=C1O` (centres undefined) was tested. Which activity remaining did it give?
The activity remaining was 94.5%.
